The source of these data is PMC4336329 (PLoS ONE, 2015).

Out of some 310,000 compounds screened, about 14,000 (4.5%) showed an effect of 50% or more. The effect is printed as a negative number. The sample holds strong results, similar compounds and a random draw of the others, so the mix is not that of the screen.
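Also: peak tail current of the secondary pulse compared with the same well before compound.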

In this experiment the target is human ether-à-go-go-related gene (hERG) potassium channel (human, UniProt Q12809). Kind of experiment: primary screen, population patch clamp on CHO cells stably expressing hERG; higher = less effect of the substance.
human ether-à-go-go-related gene (hERG) potassium channel, sequence (Q12809 whole entry, looked up): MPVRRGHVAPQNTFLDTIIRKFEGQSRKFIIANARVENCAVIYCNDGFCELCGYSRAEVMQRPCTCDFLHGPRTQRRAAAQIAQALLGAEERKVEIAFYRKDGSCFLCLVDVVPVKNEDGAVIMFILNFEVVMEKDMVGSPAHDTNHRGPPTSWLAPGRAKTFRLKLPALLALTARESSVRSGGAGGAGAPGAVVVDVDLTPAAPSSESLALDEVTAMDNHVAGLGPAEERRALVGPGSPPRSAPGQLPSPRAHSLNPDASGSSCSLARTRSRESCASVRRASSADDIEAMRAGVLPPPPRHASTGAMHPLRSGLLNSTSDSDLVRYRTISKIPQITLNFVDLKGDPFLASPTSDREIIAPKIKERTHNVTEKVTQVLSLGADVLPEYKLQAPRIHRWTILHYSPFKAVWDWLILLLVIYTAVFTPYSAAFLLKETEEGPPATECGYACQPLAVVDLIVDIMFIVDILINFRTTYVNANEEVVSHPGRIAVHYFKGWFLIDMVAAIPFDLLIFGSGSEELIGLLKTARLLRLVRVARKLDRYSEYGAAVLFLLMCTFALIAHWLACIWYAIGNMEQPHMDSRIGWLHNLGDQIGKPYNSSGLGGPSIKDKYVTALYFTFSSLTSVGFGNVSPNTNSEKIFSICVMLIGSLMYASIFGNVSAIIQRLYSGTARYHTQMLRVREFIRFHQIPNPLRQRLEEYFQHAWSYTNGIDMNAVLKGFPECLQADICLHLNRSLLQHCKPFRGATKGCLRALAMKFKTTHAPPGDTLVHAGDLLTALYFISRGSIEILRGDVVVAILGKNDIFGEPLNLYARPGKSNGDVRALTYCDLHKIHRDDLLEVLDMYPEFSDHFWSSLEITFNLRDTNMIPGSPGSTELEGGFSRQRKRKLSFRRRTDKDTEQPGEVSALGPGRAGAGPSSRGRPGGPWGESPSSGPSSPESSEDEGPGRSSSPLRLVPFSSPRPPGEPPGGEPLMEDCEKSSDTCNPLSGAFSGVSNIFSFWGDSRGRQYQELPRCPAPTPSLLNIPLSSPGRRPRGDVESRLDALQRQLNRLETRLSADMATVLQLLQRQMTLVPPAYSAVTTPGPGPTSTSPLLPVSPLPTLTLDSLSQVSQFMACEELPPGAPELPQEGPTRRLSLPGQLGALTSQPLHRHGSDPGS
For `COc1ccc2c(C)cc(SC3CCOC3=O)nc2c1` (stereo not shown), the “hERG current change (%, negative = inhibition) at 10uM” value turned out to be -0.712%. For `COC(=O)C1=C(COc2ccccc2)NC(=O)NC1c1ccc(Br)cc1` (stereo not shown), the “hERG current change (%, negative = inhibition) at 10uM” value is recorded as 0.599%. Take `COc1ccc(N2C(=O)CC(NCc3cccc(F)c3)C2=O)cc1` (stereo not shown): the “hERG current change (%, negative = inhibition) at 10uM” value turned out to be -13.3%.

As to `O=C(c1ccccc1[N+](=O)[O-])N1CCC(Cc2ccccc2)CC1`, the “hERG current change (%, negative = inhibition) at 10uM” value is on record as -19%. Turning to `O=C(NCC(O)c1ccc([N+](=O)[O-])cc1)c1cccc(S(=O)(=O)N2CCOCC2)c1` (stereo not shown), the “hERG current change (%, negative = inhibition) at 10uM” value is -13%. Next, `Cc1cc(N2CCN(S(=O)(=O)c3ccccc3)CC2)nc2c(C)cccc12`: 23.1%. In the case of `CS(=O)(=O)N1CCc2cc(S(=O)(=O)N3CCCCC3)ccc21`, the “hERG current change (%, negative = inhibition) at 10uM” value is -14.8%.

On to `COc1ccc(NC(=O)C(=O)NCCN2CCN(C(=O)c3ccc(C(C)(C)C)cc3)CC2)cc1`, for which the “hERG current change (%, negative = inhibition) at 10uM” value was -2.54%. For `COc1ccc(NC(=O)NCc2ccc3c(c2)OCO3)c(OC)c1` the value was 11.5%; for `COc1ccc(/C=N/n2cnc3c([nH]c4ccc(C)cc43)c2=O)cc1CN1CCCC1`, -63.2%. For `CCOC(=O)CNC(=O)c1ccc(C)cc1` the value was 4.88%.

As to `Cc1ccc2nc(CSc3nnc4ccccn34)cc(=O)n2c1`, the “hERG current change (%, negative = inhibition) at 10uM” value was 13.2%.

In the case of `COc1cccc(C(C(=O)NC2CCCC2)N(C(=O)c2ccco2)c2cccc(C(C)=O)c2)c1OC` (stereo not shown), the “hERG current change (%, negative = inhibition) at 10uM” value is reported as 13.9%. For `CC(C)CCN1CCN(CC(c2ccccc2)c2ccccc2)CC1CCO` (stereo not shown) the value was -82.3%; for `COC(=O)c1nn(-c2c(C)n(C)n(-c3ccccc3)c2=O)cc1O`, 5.84%; for `Cc1cccc(NC(=O)N2CCCC2)c1`, 12.4%.

As for `COc1cc(OC)c(OC)cc1CN1CCCC(C(=O)c2ccc3c(c2)OCO3)C1` (stereo not shown), the “hERG current change (%, negative = inhibition) at 10uM” value is -67.1%. For `O=C(c1cccc(-c2ccco2)c1)N1CCCC(N2CCN(c3ccc(F)cc3)CC2)C1` (stereo not shown) the value was -78.5%; for `CCOC(=O)C1CCN(Cc2ccc(Cl)c(Cl)c2)CC1`, -5.6%. On to `O=C(NC1CCCCC1)C(c1ccccc1)N1CCOCC1` (stereo not shown), for which the “hERG current change (%, negative = inhibition) at 10uM” value was 9.63%. For the compound `COC(=O)c1ccc(CN2CCN(CC(C)C)C(CCO)C2)cc1` (stereo not shown), the “hERG current change (%, negative = inhibition) at 10uM” value was -3.11%. For the compound `COc1ccc(CCNC(=O)COc2ncnc3ccccc23)cc1OC`, the “hERG current change (%, negative = inhibition) at 10uM” value came to 16.3%. `Cn1c(CSCc2ccc(F)cc2)nnc1SCC(=O)N1CCN(c2ccccc2)CC1`: the “hERG current change (%, negative = inhibition) at 10uM” value was -70.7%. In the case of `CCN(CC)S(=O)(=O)c1ccc(O)c(C(=O)OCC(=O)N2CCCC2)c1`, the “hERG current change (%, negative = inhibition) at 10uM” value was 11.4%. Regarding `COC(=O)C1=C(c2ccc(F)cc2OCc2ccccc2)C[C@@H]2CC[C@H]1N2C`, the “hERG current change (%, negative = inhibition) at 10uM” value is given as -52%. Take `CCOc1ccc(CCNC(=O)CCC(=O)N2CCSc3ccccc32)cc1OCC`: the “hERG current change (%, negative = inhibition) at 10uM” value came to -2.52%. For `Cc1ccc(C(C(=O)NC(C)(C)C)N(C(=O)c2csnn2)c2ccccc2F)o1` (stereo not shown) the value was -9.84%; for `Cc1ccc2c(c1)N(C(=O)CCC(=O)NCCCN(C)Cc1ccccc1)CCO2`, -68.3%. For `O=C(Nc1ccccc1N1CCN(C(=O)c2ccccc2)CC1)c1ccc(Cl)cc1` the value was -73.2%. On to `Cc1csc2ncc(C(=O)N3CCc4ccccc43)c(=O)n12`, for which the “hERG current change (%, negative = inhibition) at 10uM” value was 15.1%. For `CN(C)CCCN(C(=O)c1cc2ccccc2oc1=O)c1nc2c(F)cccc2s1.Cl` the value was -41.1%. `COCCn1c(C)cc(C(=O)Cn2nc(C(=O)O)c3ccccc3c2=O)c1C`: the “hERG current change (%, negative = inhibition) at 10uM” value was -3.4%. With `COc1cc2c(cc1OC)CN(Cc1cc(OC)c(O)c(OC)c1)CC2`, the “hERG current change (%, negative = inhibition) at 10uM” value is on record as -14%. Turning to `Cc1c(NC(=O)COC(=O)C2CC3C=CC2C3)c(=O)n(-c2ccccc2)n1C` (stereo not shown), the “hERG current change (%, negative = inhibition) at 10uM” value is 13.2%. Take `COc1ccc(OC)c(-c2cc(C(=O)N/N=C(\C)c3cccnc3)c3ccccc3n2)c1`: the “hERG current change (%, negative = inhibition) at 10uM” value was -65.5%. On to `Cc1ccc(OCCC(=O)Nc2ccc(S(=O)(=O)Nc3cc(C)nc(C)n3)cc2)cc1`, for which the “hERG current change (%, negative = inhibition) at 10uM” value is 1.18%. Take `Cc1cc(C)c(NC(=O)Cn2cc3c(n2)CCCC3)c(C)c1`: the “hERG current change (%, negative = inhibition) at 10uM” value was 10.4%. In the case of `CCOC(=O)c1c(C)n(C)c2ccc(OCC(O)CNC(CC)CO)cc12` (stereo not shown), the “hERG current change (%, negative = inhibition) at 10uM” value is -7.11%. Take `O=C(CSc1nnnn1-c1ccc(Cl)cc1)NNC(=O)c1ccc([N+](=O)[O-])cc1`: the “hERG current change (%, negative = inhibition) at 10uM” value was -23.2%. As for `N#CC(C#N)=C1C=CC=CN1/C(=C\c1ccco1)C(=O)c1ccc(Cl)cc1`, the “hERG current change (%, negative = inhibition) at 10uM” value was determined as -36%. Take `O=c1[nH]ncc2c3ccccc3n(Cc3ccccc3)c12`: the “hERG current change (%, negative = inhibition) at 10uM” value is on record as 15.8%. Turning to `Cc1ccc2c(c1)c1ncnc(N3CCN(c4ccccc4)CC3)c1n2C`, the “hERG current change (%, negative = inhibition) at 10uM” value came out at -12.3%. Next, `O=C(O)c1cncc(C#Cc2ccccc2)c1`: 1.39%. For `CSc1ncccc1C(=O)OCC(=O)NC(C)(C)C` the value was 10.5%. For `O=c1c(Cl)c(N2CCN(S(=O)(=O)c3ccc(F)cc3)CC2)cnn1-c1cccc(Cl)c1` the value was -29.4%; for `O=C(CN1C(=O)c2ccccc2S1(=O)=O)N1CCN(c2ccc(F)cc2)CC1`, -7.37%. As for `C/C=C(\C)C(=O)NCCN1C2=NC[C@@H](Cc3ccccc3)N2C[C@@H]1Cc1ccc(OC)cc1`, the “hERG current change (%, negative = inhibition) at 10uM” value is on record as -60.3%. As for `C/C(=N/O)c1ccc2c(c1)OCCOCCOc1cc(/C(C)=N/O)ccc1OCCOCCO2`, the “hERG current change (%, negative = inhibition) at 10uM” value is -77.3%. Turning to `O=C(NCc1ccc2c(c1)OCO2)C1CCCN1C(=O)Nc1cccc(Cl)c1` (stereo not shown), the “hERG current change (%, negative = inhibition) at 10uM” value is listed as -25.4%.

As to `CCN1CCN(c2ccc(N3CCN(S(=O)(=O)c4ccc(C)c([N+](=O)[O-])c4)CC3)nn2)CC1`, the “hERG current change (%, negative = inhibition) at 10uM” value is -56.6%. Take `CCOC(=O)c1c(NC(=O)CSc2nnc(-c3cccc(C)c3)n2CC)sc(C(C)=O)c1C`: the “hERG current change (%, negative = inhibition) at 10uM” value was -18.9%. Regarding `CC(C)(C)c1ccc(C(=O)NCCCn2ccnc2)cc1.Cl`, the “hERG current change (%, negative = inhibition) at 10uM” value worked out at -11%. For `CC(CC(=O)Nc1cccc(Cl)c1)c1ccccc1` (stereo not shown) the value was -6.32%; for `Cc1cc(C)cc(NC(=O)C(OC(=O)c2ccc(NC(=O)CC#N)cc2)c2ccccc2)c1` (stereo not shown), -6.68%. In the case of `CCOc1ccc(CCNC(=O)CSCC(=O)Nc2cccc(C)c2)cc1OCC`, the “hERG current change (%, negative = inhibition) at 10uM” value worked out at -8.35%.
